Screening data from PubChem.
The sample as a whole holds a higher share of hits than the screen did.
TbREL1 primary = TbREL1 RNA ligase inhibitors, primary screen, biochemical, FRET fluorescence | RNA-editing ligase 1, mitochondrial (Trypanosoma brucei brucei), P86926 | TbREL1 RNA ligation | 89,000 compounds, 0.49% hits | inhibition, % at 9.66 µM;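 active = inhibition above the mean inhibition across all screened compounds plus 3 SD, cut at about 11% in these data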;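 also: 0% = plate median of test wells and 100% = NSC42067 control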
Target sequence (P86926 whole entry, looked up): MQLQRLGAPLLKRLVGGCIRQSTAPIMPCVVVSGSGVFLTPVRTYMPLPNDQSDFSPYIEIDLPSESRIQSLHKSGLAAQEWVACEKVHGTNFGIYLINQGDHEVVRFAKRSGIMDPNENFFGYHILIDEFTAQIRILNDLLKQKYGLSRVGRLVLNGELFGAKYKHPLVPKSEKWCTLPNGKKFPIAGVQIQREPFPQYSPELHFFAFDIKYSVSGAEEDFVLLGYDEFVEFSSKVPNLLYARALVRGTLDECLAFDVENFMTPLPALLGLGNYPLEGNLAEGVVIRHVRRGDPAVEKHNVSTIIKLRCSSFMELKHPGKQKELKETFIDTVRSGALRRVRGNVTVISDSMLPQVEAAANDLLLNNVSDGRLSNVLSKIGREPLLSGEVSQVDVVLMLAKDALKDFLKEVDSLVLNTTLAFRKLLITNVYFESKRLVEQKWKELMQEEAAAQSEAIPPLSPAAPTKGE
TbREL1 confirm = TbREL1 RNA ligase inhibitors, confirmation, biochemical, FRET fluorescence, triplicate. shares compounds with TbREL1 primary. AID 1117282, 2014. TbREL1 RNA ligation. inhibition, % at 9.66 µM. 390 compounds, 37% hits;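 active = mean inhibition across replicates above a set limit taken from the earlier primary screen, cut at about 11% in these data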;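 also: 0% = REL1 with substrate and DMSO and 100% = REL1 plus control inhibitor NSC42067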
Numbers without * were called inactive.

SMILES	TbREL1 primary	others
O=C(C[n+]1cc(-c2ccc(F)cc2)n2c1CCC2)Nc1nc(-c2ccc(F)cc2)cs1	2
CN(Cc1ccccc1)S(=O)(=O)c1cccc(C(=O)OCc2ccc(Oc3ccccc3)cc2)c1	-2
C[C@@H]1[C@@H](O)C[C@@]2(C[C@H](O)c3cc(F)ccc3O2)O[C@H]1c1ccccc1Cl	0
Cc1ccc(-c2nc(C3CCCN(S(=O)(=O)c4ccc(Cl)s4)C3)no2)cc1 (stereo not given)	2
O=C(c1ccco1)N1CCN=C1SCc1cccc(F)c1	1
CC(C)c1cc(C(C)C)c(S(=O)(=O)N2CCC(c3cn4ccccc4n3)CC2)c(C(C)C)c1	0
COc1ccc(N)cc1C#N	-2
Fc1cccc(CNC2CCC23CCC(c2ccccc2)CC3)c1 (stereo not given)	-1
COc1cc(NC(=O)c2[nH]c(C)c(C(C)=O)c2C)c(OC)cc1Cl	2
CC(=O)N1CCc2cc(S(=O)(=O)NCCC(=O)N(C)Cc3ccccc3F)ccc21	1
C[C@H]1[C@@H](OC(=O)Nc2cc(Cl)ccc2Cl)CC[C@@]23CCCN2C(=O)CCC[C@@H]13	-3
O=C(CCNc1ccc(Cl)cc1)c1cccs1	-3
CCC(=O)N1CCC(C(=O)NC2CCCc3ccccc32)CC1 (stereo not given)	-1
CCN=C1NC(c2ccc(C(F)(F)F)cc2)C(C(=O)OC)=C(C)N1Cc1cccc(C(F)(F)F)c1 (stereo not given)	7
CC(C)(C)NC(=O)Cn1c(=O)oc2ccc(Cl)cc21	59*	TbREL1 confirm=5
O=C(Nc1ccc(F)cc1)N1CCCN(c2ccc(C(F)(F)F)cn2)CC1	25*	TbREL1 confirm=0
Cc1ccc(NC(=O)c2ccc(CS(=O)(=O)Cc3ccccc3C)o2)c(C)c1	6
O=C(c1cc2cc(Cl)ccc2o1)N1CCCC1	2
COC(=O)C1=C(C)N(Cc2ccccc2)C(=S)NC1c1ccc(-c2ccccc2)cc1 (stereo not given)	-6
CC(C)Oc1ccc(-c2csc(N3CCC(C(N)=O)CC3)n2)cc1	-1
COc1ccc(NS(=O)(=O)c2ccc3c(c2)[C@H]2C=CC[C@H]2[C@@H](c2ccc(C(=O)O)cc2)N3)cc1	15*	TbREL1 confirm=17*
C[C@@H](NC(=O)Cn1cnc2c(OCc3ccccc3)ncnc21)c1cccc2ccccc12	-4
O=C(Nc1ccc(F)cc1)OCc1cn(Cc2c(F)cccc2F)nn1	-1
COc1cc2c(cc1NC(=O)CSc1nnc(COc3ccccc3)n1Cc1ccco1)oc1ccccc12	2
Cc1nc2c(C)[n+](CC(=O)c3ccccc3)ccc2n1C	2
SMILES	TbREL1 primary	others
CC(C)Oc1ccc(CNCCC2(C(C)C)CCOC(C)(C)C2)cc1 (stereo not given)	2
CN(C(=O)[C@@H](C1CC1)[C@@H](O)c1ccc(Cl)cc1)c1ccccc1	-1
COC(=O)C1=C(C)N(Cc2ccccc2C(F)(F)F)C(=NCc2ccc(C(F)(F)F)cc2)NC1c1ccccc1 (stereo not given)	16*	TbREL1 confirm=18*
CC(=O)c1cc(-c2cccc(CO)c2)c(=O)n2c1CCC2	11*	TbREL1 confirm=0
CNCC/C=C1/c2ccccc2CSc2ccccc21	5
Cc1ccc(/C=N\NC(=O)CN2CCN(S(=O)(=O)c3ccc(Br)cc3)CC2)s1	-2
CCOC(=O)Cc1nnc(NC(=O)c2ccccc2OCC)s1	-2
O=C(NCCCc1ccccc1)[C@H](Cc1c[nH]c2ccccc12)NC1(C(=O)NCCc2c[nH]c3ccccc23)CCOCC1	-5
O=C(NCc1ccccc1CN1CCCC1)C1CCN(C(=O)c2ccc(Cl)cc2)CC1	2
COc1cc2nc(N(CCCN(C)C)C(=O)c3ccc(S(=O)(=O)N4CCc5ccccc5C4)cc3)sc2cc1OC	-2
CCOc1cccc(=O)c2c(C)n(-c3ccc(C(=O)O)cc3)c(C)c12	46*	TbREL1 confirm=11*
COC(=O)[C@H](C)NC(=O)C(Cc1ccc2c(c1)OCO2)NC(C)=O (stereo not given in full)	0
CCCC[C@H]1C2CC(OC(=O)Nc3ccc(C#N)cc3)C(C2)[C@H]2CCCCN21 (stereo not given in full)	11*	TbREL1 confirm=4
COc1cc(-n2c(C)nc3cc(C(=O)N4CCCN(C(C)=O)CC4)ccc32)cc(OC)c1OC	3
O=C(c1cccc(F)c1F)N1CCCC(c2nc(-c3cccs3)no2)C1 (stereo not given)	-3
N#Cc1cccc(NC(=O)O[C@@H]2CC[C@@]34CCCN3C(=O)CCC[C@H]4C2)c1	-4
O=C(Nc1cccc(Cl)c1)O[C@@H]1CC[C@@]23CCCN2C(=O)CCC[C@H]3C1	-3
NC(=O)c1ccccc1OCc1nc2ccccc2s1	-6
O=c1nc2s/c(=C\c3ccco3)c(=O)n2nc1Cc1ccc(F)cc1	1
CCn1c(SCc2c(F)cccc2F)nc2sc3c(c2c1=O)CCCC3	2
Cc1ccc(NC(=O)OCCN2CCN(Cc3ccccc3)CCC2=O)cc1C	12*	TbREL1 confirm=0
CC(C)(C)c1ccc(-c2csc(N3CCC(C(N)=O)CC3)n2)cc1	4
O=C(NCCc1c[nH]c2ccccc12)OCc1cn(Cc2ccc(C(F)(F)F)cc2)nn1	2
CC(NCc1ccco1)C(=O)N1CCN(c2ccc(F)cc2)CC1 (stereo not given)	-1
COc1ccc(CN[C@@H]2CC[C@@]34CCCN3C(=O)CCC[C@H]4C2)cc1OC	-2
SMILES	TbREL1 primary	others
CSc1ccccc1NC(=O)CN(C)Cc1ccc(Br)cc1	0
CCOc1ccc(NC(=O)CSC2=NN3CCCC(=O)N=C3S2)cc1	-3
Cc1cc(NS(=O)(=O)c2ccc(NC(=O)CSc3nnc(-c4ccc(Cl)cc4)n3Cc3ccco3)cc2)nc(C)n1	-2
COc1ccc(CC(N)c2csc(Nc3ccc(C(C)=O)cc3)n2)cc1 (stereo not given)	3
COC(=O)C1=C(C)N(Cc2ccccc2C(F)(F)F)C(=NCc2ccc3c(c2)OCO3)NC1c1ccccc1 (stereo not given)	12*	TbREL1 confirm=14*
C[C@H]1[C@H](NC(=O)c2ccc(Cl)c(Cl)c2)CC[C@@]23CCCN2C(=O)CCC[C@@H]13	-1
Cc1onc(C(=O)N2CCN(C(c3ccc(F)cc3)c3ccc(F)cc3)CC2)c1[N+](=O)[O-]	4
CC(C)Oc1cccc(-c2n[nH]c(=S)n2N=Cc2cccc([N+](=O)[O-])c2)c1	-4
CCN(c1ccccc1)S(=O)(=O)c1ccc(C(=O)N(CCCN(C)C)c2nc3c(C)cccc3s2)cc1	13*	TbREL1 confirm=11*
COC(=O)CSc1nnc(-c2ccc(NS(=O)(=O)c3c(C(C)C)cc(C(C)C)cc3C(C)C)cc2)o1	3
Cc1nc(S/C(=C\c2ccc(OCc3ccccc3Cl)cc2)C(=O)O)n[nH]1	0
O=c1c([N+](=O)[O-])c(Cl)c2ccccc2n1Cc1ccccc1	17*	TbREL1 confirm=1
COC(CNC(=O)[C@H](Cc1c[nH]c2ccccc12)NC1(C(=O)NC(c2ccccc2)c2ccccc2)CCCCC1)OC	-4
Cc1ccc(S(=O)(=O)N2CCN=C2SCc2ccc(Cl)c(Cl)c2)cc1	6
Cc1nc2sc(C(=O)NCc3ccc4c(c3)OCO4)c(N)c2c(C)c1Cl	3
CC(O)CNc1ncnc2cc(-c3ccc(F)cc3)sc12 (stereo not given)	7
CCCC1CCC2(CC1)CCC2OC(=O)Nc1cc(C)cc(C)c1 (stereo not given)	0
COc1ccc(OC)c(S(=O)(=O)N2CCCCC2C(=O)N2CCN(c3ccc(F)cc3)CC2)c1 (stereo not given)	-4
COC(=O)C1=C(C)N(C)C(=NCc2ccc(OC)cc2)NC1c1ccccc1C(F)(F)F (stereo not given)	6
